In PubChem BioAssay:
Activity calls are given as the source filed them. Cut-off read from the data, not from the text of the source, unless noted: active = inhibition above about 80%; inactive = the rest.

How the values were obtained:
[1] = LFS_MB_P medulloblastoma growth inhibition, cell-based, chromothripsis tumors, cisplatin or BGB combos (AID 1671449); conditions: LFS_MB_P medulloblastoma cells;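 note: cells exposed for 96 hours; 0% = vehicle DMSO and 100% = killing by high DMSO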
[2] = HDN33 neuroblastoma growth inhibition, cell-based, chromothripsis tumors, cisplatin or BGB combos (AID 1671450); conditions: HDN33 neuroblastoma cells, stronger effect = higher value;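 note: cells exposed to compound for four days; 0% = vehicle DMSO and 100% = cell killing by high DMSO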
[3] = ICB984 medulloblastoma cell growth inhibition, synergistic combos for chromothripsis tumors, cisplatin or BGB combos (AID 1671451; call rule not given here;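 note: cells exposed for 96 hours before readout; 0% = vehicle DMSO and 100% = killing by high DMSO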); conditions: ICB984 medulloblastoma cells, drug combinations, stronger effect = higher value
[4] = LFS_MB_1R medulloblastoma cell growth inhibition, synergistic combos for chromothripsis tumors, cisplatin or BGB combos (AID 1671452); conditions: LFS_MB_1R medulloblastoma cells, stronger effect = higher value;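 note: cells exposed for 96 hours before readout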
[5] = HTB85 osteosarcoma cell growth inhibition, synergistic combos for chromothripsis tumors, BGB or cisplatin IC20 combos (AID 1671453); conditions: HTB85 osteosarcoma cells, drug combinations, stronger effect = higher value;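 note: cells exposed for 96 hours before readout; 0% = vehicle DMSO and 100% = high DMSO killing control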
[6] = CRL2098 osteosarcoma cell growth inhibition, synergistic combos for chromothripsis tumors, BGB or cisplatin IC20 combos (AID 1671454); conditions: CRL2098 osteosarcoma cells, drug combinations, stronger effect = higher value;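 note: cells exposed for 96 h before readout; 0% = vehicle DMSO and 100% = killing by high DMSO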
[7] = HD-MB03 medulloblastoma cell growth inhibition, synergistic combos for chromothripsis tumors, BGB or cisplatin IC20 combos (AID 1671455; in the data active = inhibition above about 83%;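 note: 0% = vehicle DMSO and 100% = high DMSO as cytotoxic control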); conditions: HD-MB03 medulloblastoma cells, stronger effect = higher value
[8] = UWB1.289 ovarian carcinoma cell growth inhibition, synergistic combos for chromothripsis tumors, BGB or cisplatin combos (AID 1671456); conditions: UWB1.289 ovarian carcinoma cells, stronger effect = higher value;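 note: cells exposed to compound for four days; 0% = vehicle DMSO and 100% = killing by high DMSO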
[9] = LFS_MB_2R medulloblastoma cell growth inhibition, synergistic combos for chromothripsis tumors, cisplatin combos (AID 1671457); conditions: LFS_MB_2R medulloblastoma cells, stronger effect = higher value;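 note: cells exposed to compound for four days before readout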
[10] = MDA-MB-436 breast carcinoma cell growth inhibition, synergistic combos for chromothripsis tumors, BGB or cisplatin combos (AID 1671458; call rule not given here;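 note: cells exposed for 96 hours; 0% = vehicle DMSO and 100% = killing by high DMSO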); conditions: MDA-MB-436 breast carcinoma growth inhibition, drug combinations, stronger effect = higher value
[11] = UWB1.289_BRCA1 ovarian cancer growth, cell-based, BGB or cisplatin combinations (AID 1671459); conditions: UWB1.289 BRCA1 ovarian carcinoma, drug combinations, stronger effect = higher value
[12] = human astrocyte viability loss, single and combined drugs, cytotoxicity control for chromothriptic childhood tumor combination screen, cell-based, BGB or cisplatin IC20 combos (AID 1671460); conditions: Human astrocytes, drug combinations, stronger effect = higher value;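 note: cells exposed to compounds for 96 hours before viability readout; 0% = vehicle and 100% = killing control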
[13] = growth inhibition of BT084 medulloblastoma cells, cell-based, ICGC_MB145, cisplatin and BGB IC40 combos (AID 1671461); conditions: drug combinations, stronger effect = higher value;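 note: cells exposed to drugs for 96 hours; 0% = vehicle DMSO and 100% = high DMSO full killing control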
[14] = growth inhibition of RCMB18 medulloblastoma cells, cell-based, cisplatin and BGB IC40 combos (AID 1671462); conditions: stronger effect = higher value;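 note: cells exposed to compound for four days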
[15] = growth inhibition of CRL1545 osteosarcoma cells, cell-based, cisplatin and BGB IC20 combos (AID 1671464); conditions: stronger effect = higher value;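 note: cells exposed to compound for 96 hours before readout; 0% = vehicle DMSO and 100% = high DMSO killing control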
[16] = measured here: combination with BGB IC40, at 0.05 µM
[17] = measured here: with BGB IC20 combination, at 0.5 µM
[18] = measured here: with cisplatin IC20 combination, at 0.5 µM
[19] = measured here: combination with cisplatin, at 0.5 µM
[20] = measured here: combination with cisplatin, at 5 µM

Q: With `Cn1cc(-c2cnn3c(N)c(Br)c([C@H]4CCCNC4)nc23)cn1` as the compound, how does the inhibition ([1]; at 0.5 µM, stronger effect = higher value) read?
A: Its inhibition is 20.2% (inactive).

Q: What about the inhibition ([1]; measured here: combination with BGB IC20, at 0.005 µM) of the same compound?
A: Its inhibition is -7.68%.

Q: And the inhibition ([1]; measured here: combination with BGB IC40, at 0.005 µM)?
A: Its inhibition is 93.8%.

Q: What about the inhibition [1, 16] of the same compound?
A: Its inhibition is 11.8%.

Q: And the inhibition ([1]; measured here: combination with cisplatin, at 0.5 µM, stronger effect = higher value)?
A: Its inhibition is 10.2%.

Q: And the inhibition ([1]; measured here: combination with cisplatin, at 5 µM, stronger effect = higher value)?
A: The inhibition was -24.2%.

Q: What about the inhibition ([2]; BGB combo, at 5 µM) of the same compound?
A: The inhibition was 73.2%.

Q: What about the inhibition ([2]; at 0.5 µM) of the same compound?
A: The inhibition was 22.3% (inactive).

Q: What about the inhibition ([2]; cisplatin combo, at 5 µM) of the same compound?
A: Its inhibition is 83.7%.

Q: And the inhibition [2, 17]?
A: The inhibition was 9.52%.

Q: What about the inhibition [2, 18] of the same compound?
A: Its inhibition is 28.6%.

Q: What about the inhibition ([2]; single agent, at 5 µM) of the same compound?
A: Its inhibition is 88.5%.

Q: What about the inhibition ([3]; BGB IC20 combo, at 0.005 µM) of the same compound?
A: Its inhibition is -13.9%.

Q: What about the inhibition ([3]; BGB IC40 combo, at 0.005 µM) of the same compound?
A: Its inhibition is -26.3%.

Q: And the inhibition ([3]; BGB IC40 combo, at 0.05 µM)?
A: Its inhibition is -14.6%.

Q: And the inhibition ([3]; at 0.5 µM)?
A: The inhibition was -16.3% (inactive).

Q: And the inhibition ([3]; cisplatin combo, at 0.05 µM)?
A: The inhibition was -20.5%.

Q: And the inhibition ([3]; cisplatin combo, at 0.5 µM)?
A: Its inhibition is -27.1%.

Q: And the inhibition ([3]; cisplatin combo, at 5 µM)?
A: The inhibition was -5.82%.

Q: And the inhibition ([3]; measured here: 5 uM single agent, at 5 µM)?
A: The inhibition was -16.1%.

Q: And the inhibition ([4]; at 0.5 µM)?
A: The inhibition was 2.92% (inactive).

Q: What about the inhibition [4, 16] of the same compound?
A: The inhibition was -16.9%.

Q: And the inhibition [4, 19]?
A: The inhibition was 5.45%.

Q: What about the inhibition [4, 20] of the same compound?
A: Its inhibition is -19.5%.

Q: And the inhibition ([5]; at 0.5 µM)?
A: Its inhibition is -14.3% (inactive).

Q: What about the inhibition ([5]; measured here: with BGB IC20, at 0.5 µM) of the same compound?
A: The inhibition was 4.42%.

Q: And the inhibition ([5]; measured here: with BGB IC20, at 5 µM)?
A: Its inhibition is 66.4%.

Q: What about the inhibition ([5]; measured here: with cisplatin IC20, at 0.5 µM) of the same compound?
A: Its inhibition is -18.4%.

Q: What about the inhibition ([5]; measured here: with cisplatin IC20, at 5 µM) of the same compound?
A: Its inhibition is 80.6%.

Q: And the inhibition ([5]; single agent, at 5 µM)?
A: Its inhibition is 52.9%.

Q: And the inhibition ([6]; at 0.5 µM)?
A: Its inhibition is -2.8% (inactive).

Q: And the inhibition ([6]; measured here: combination with BGB at IC20, at 0.5 µM)?
A: Its inhibition is -24%.

Q: What about the inhibition ([6]; measured here: combination with cisplatin at IC20, at 0.5 µM) of the same compound?
A: Its inhibition is -3.06%.

Q: What about the inhibition ([7]; at 0.5 µM) of the same compound?
A: Its inhibition is 6.2% (inactive).

Q: And the inhibition ([7]; measured here: combo with BGB at IC20, at 0.5 µM)?
A: The inhibition was 2.25%.

Q: And the inhibition ([7]; measured here: combo with cisplatin at IC20, at 0.5 µM)?
A: The inhibition was 17.7%.

Q: And the inhibition ([8]; at 0.5 µM)?
A: The inhibition was 28.5% (inactive).

Q: And the inhibition ([8]; measured here: inhibition with BGB combination, at 0.05 µM)?
A: The inhibition was -6.38%.

Q: What about the inhibition ([8]; measured here: inhibition with cisplatin combination, at 0.05 µM) of the same compound?
A: Its inhibition is -4.25%.

Q: And the inhibition ([9]; at 0.5 µM)?
A: Its inhibition is -5.31% (inactive).

Q: And the inhibition [9, 19]?
A: The inhibition was -14.4%.

Q: And the inhibition [9, 20]?
A: Its inhibition is -6.17%.

Q: And the inhibition ([10]; at 0.5 µM)?
A: The inhibition was 29.3% (inactive).

Q: What about the inhibition ([10]; measured here: BGB combination, at 0.5 µM) of the same compound?
A: The inhibition was 21.8%.

Q: What about the inhibition ([10]; measured here: BGB combination, at 5 µM) of the same compound?
A: Its inhibition is 53.4%.

Q: What about the inhibition ([10]; measured here: cisplatin combination, at 0.5 µM) of the same compound?
A: Its inhibition is 36.8%.

Q: And the inhibition ([10]; measured here: cisplatin combination, at 5 µM)?
A: Its inhibition is 73.3%.

Q: What about the inhibition ([11]; BGB combination, concentration series, at 5 µM) of the same compound?
A: The inhibition was 103%.

Q: What about the inhibition ([11]; at 0.5 µM) of the same compound?
A: Its inhibition is 7.13% (inactive).

Q: What about the inhibition ([11]; cisplatin combination, concentration series, at 5 µM) of the same compound?
A: The inhibition was 119%.

Q: What about the inhibition ([12]; at 0.5 µM) of the same compound?
A: Its inhibition is -19% (inactive).

Q: What about the inhibition ([12]; measured here: combo with BGB IC20, at 0.5 µM) of the same compound?
A: The inhibition was -17.5%.

Q: And the inhibition ([12]; measured here: combo with cisplatin IC20, at 0.5 µM)?
A: The inhibition was -30.9%.

Q: What about the inhibition ([13]; at 0.5 µM) of the same compound?
A: Its inhibition is 11% (inactive).

Q: And the inhibition ([13]; cisplatin combination, at 0.5 µM)?
A: Its inhibition is 16.1%.

Q: What about the inhibition ([13]; cisplatin combination, at 5 µM) of the same compound?
A: The inhibition was -105%.

Q: What about the inhibition ([13]; measured here: BGB IC40 combination 0.05 uM, at 0.05 µM) of the same compound?
A: The inhibition was 5.34%.

Q: What about the inhibition ([13]; single agent, at 5 µM) of the same compound?
A: Its inhibition is 34.7%.

Q: What about the inhibition ([14]; at 0.5 µM) of the same compound?
A: Its inhibition is 4.28% (inactive).

Q: What about the inhibition ([14]; cisplatin combo, at 5 µM) of the same compound?
A: The inhibition was 22.7%.

Q: And the inhibition ([14]; measured here: BGB IC40 combination, at 0.05 µM)?
A: The inhibition was -33.2%.

Q: What about the inhibition [14, 19] of the same compound?
A: Its inhibition is -3.81%.

Q: And the inhibition ([14]; single agent, at 5 µM)?
A: Its inhibition is 47.3%.

Q: And the inhibition ([15]; at 0.5 µM)?
A: Its inhibition is 79.7% (inactive).

Q: And the inhibition [15, 17]?
A: The inhibition was 73.9%.

Q: And the inhibition [15, 18]?
A: The inhibition was 82.3%.

Q: What about the inhibition ([15]; single agent, at 0.05 µM) of the same compound?
A: The inhibition was 19%.

Q: What about the inhibition ([15]; single agent, at 5 µM) of the same compound?
A: The inhibition was 92.3%.
